“And” between values parts separate entries of the source, which are not always exact repeats. Equal entries are not always repeated. Results filed as inconclusive are left out. More than one record can exist for a structure, and the calls need not agree. The source made the active and inactive calls. Calls come from the whole dose curve; as a rule, active = well fitted curve in the direction sought with a large enough effect; inconclusive = small, poorly fitted or top-dose-only effect, or another doubt; inactive = no such curve, though single readings can be large; an effect the other way counts as inactive or inconclusive.
Key:
[1] = Viability qHTS for spleen associated tyrosine kinase inhibitor (SYKi) naive MV4-11 cells (AID 1963823); note: nearly all actives have a fitted effect of over 40% in size
In short: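 qHTS, SYK inhibitor-naive MV4-11; 500 cells/well; 72 hr compound exposure, 37 C; CellTiter-Glo added, 10 min RT; luminescence read.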

[2] = Viability qHTS for spleen associated tyrosine kinase inhibitor (SYKi) drug resistant MV4-11 cells (AID 1963824); note: nearly all actives have a fitted effect of over 35% in size
In short: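 SYK inhibitor-resistant MV4-11 AML cells, 500 per well, added to predispensed compounds and incubated 72 hr at 37 C, 5% CO2. Viability measured by CellTiter-Glo luminescence after 10 min at room temperature.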

[3] = Quantitative highthroughput screen to assess conditional lethalithy of NOMO1 cells grown in RPMI1640 with dialyzed fetal bovine serum (RPMI+ds) (AID 1963877); note: nearly all actives have a fitted effect of over 30% in size;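 for Viability: series mostly up to about 46 µM; 100% = DMSO control wells and 0% = empty wells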
In short: (§1)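 Each medium arm—HPLM with 10% dialyzed FBS, or RPMI1640 with 5 mM glucose and 10% untreated or dialyzed FBS—was screened against an 11-point, 3-fold compound titration for 48 h at 37 °C, with CellTiter-Glo luminescence as endpoint.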

[4] = Cellular viability qHTS for adrenocortical cancer (ACC) cell line SW-13 (AID 1963989); conditions: SW-13 ACC cells viability, CellTiter-Glo, 48 h; activity (max response): stronger effect = lower value; note: nearly all actives have a fitted effect of over 65% in size;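 for activity (max response): cells grown in serum-free medium with ITS supplement; % is set by controls: 0 for no effect and ±100 for the full control effect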
In short: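 SW-13 cells in ITS-supplemented serum-free DMEM were plated overnight, then exposed for 48 h at 37C to compound titrations (up to 46 uM final). Viability was read by CellTiter-Glo luminescence; four-parameter logistic fits gave IC50 and efficacy.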

[5] = Cellular viability qHTS for adrenocortical cancer (ACC) cell line NCI-H295R (AID 1963990); note: nearly all actives have a fitted effect of over 60% in size
In short: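 Luminescent ATP read-out (CellTiter-Glo, 20 min RT) after 48 h drug exposure of NCI-H295R cells; a titration up to 46 uM final. Data normalized to doxorubicin (100% inhibition) and DMSO (0%); 4-parameter fit gives IC50, max response.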

[6] = Quantitative highthroughput screen to assess conditional lethalithy of NOMO1 cells grown in Human Plasma-Like Medium with dialyzed fetal bovine serum (HPLM+ds) (AID 1963878); note: nearly all actives have a fitted effect of over 35% in size;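 for Viability: 100% = DMSO wells and 0% = empty wells on each plate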
In short: as §1

[7] = Quantitative highthroughput screen to assess conditional lethalithy of SEM cells grown in Human Plasma-Like Medium with dialyzed fetal bovine serum (HPLM+ds) (AID 1963882); note: nearly all actives have a fitted effect of over 35% in size; for Viability: series mostly up to about 46 µM
In short: as §1

[8] = Quantitative highthroughput screen to assess conditional lethalithy of SEM cells grown in RPMI1640 with unreated serum (RPMI+s) (AID 1963883); note: nearly all actives have a fitted effect of over 35% in size;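 for Viability: 100% = DMSO wells and 0% = empty wells without cells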
In short: as §1

[9] = Quantitative highthroughput screen to assess conditional lethalithy of SEM cells grown in RPMI1640 with dialyzed fetal bovine serum (RPMI+ds) (AID 1963884); note: nearly all actives have a fitted effect of over 35% in size;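 for Viability: series mostly up to about 46 µM; 100% = DMSO control wells and 0% = empty wells without cells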
In short: as §1

[10] = Quantitative highthroughput screen to assess conditional lethalithy of P12 Ichikawa cells grown in Human Plasma-Like Medium with dialyzed fetal bovine serum (HPLM+ds) (AID 1963879); conditions: Potency: viability; note: nearly all actives have a fitted effect of over 35% in size; for Viability: series mostly up to about 46 µM
In short: as §1

[11] = Quantitative highthroughput screen to assess conditional lethalithy of P12 Ichikawa cells grown in RPMI1640 with dialyzed fetal bovine serum (RPMI+ds) (AID 1963880); conditions: Potency: P12-Ichikawa viability; note: nearly all actives have a fitted effect of over 35% in size;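 for Viability: 100% = DMSO wells and 0% = empty wells on each plate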
In short: as §1

[12] = Quantitative highthroughput screen to assess conditional lethalithy of P12 Ichikawa cells grown in RPMI1640 with untreated serum (RPMI+s) (AID 1963881); conditions: Potency: viability; note: nearly all actives have a fitted effect of over 35% in size;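 for Viability: series mostly up to about 46 µM; 100% = DMSO wells and 0% = empty wells without cells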
In short: as §1
Potency is the fitted concentration of half-maximal effect.

Structure (SMILES)	Potency [1]	Potency [2]	Potency [3]	Potency [4]	Potency [5]	Potency [6]	Potency [7]	Potency [8]	Potency [9]	activity (max response) [4]	Potency [10]	Potency [11]	Potency [12]
CC(C)c1cc(C(=O)N2Cc3ccc(CN4CCN(C)CC4)cc3C2)c(O)cc1O	33.2 nM (active)	41.1 nM (active) and 52.5 nM (active)	0.662 µM (active)	0.398 µM (active)	0.631 µM (active)	–	–	–	–	–	–	–	–
O=C(Nc1cn[nH]c1-c1nc2ccc(CN3CCOCC3)cc2[nH]1)NC1CC1	25.9 nM (active)	73.1 nM (active) and 51.7 nM (active) and 132 nM (active)	18.7 µM (active)	3.16 µM (active)	20 µM (active)	14.8 µM (active)	0.0833 µM (active)	0.0418 µM (active)	0.0332 µM (active)	–	–	–	–
CCCc1nn(C)c2c(=O)[nH]c(-c3cc(S(=O)(=O)N4CCN(C)CC4)ccc3OCC)nc12	inactive	18.6 µM (active)	inactive	–	inactive	inactive	–	–	–	1.97% (inactive) and 1.26% (inactive)	–	–	–
CC(C)C[C@@H](C(=O)N[C@H](C(=O)OC1CCCC1)c1ccccc1)[C@H](O)C(=O)NO	372 nM (active)	0.0742 µM (active)	23.5 µM (active)	–	25.1 µM (active)	–	–	–	–	–	20.9 µM (active)	–	–
COc1cc(NCc2ccc3nc(N)nc(N)c3c2C)cc(OC)c1OC	1050 nM (active)	42.2 nM (active) and 1.05 µM (active)	10.5 µM (active)	10.3 nM (active) and 1.12 µM (active)	14.6 nM (active) and 2.82 µM (active)	–	–	–	–	–	2.35 µM (active)	10.5 µM (active)	18.7 µM (active)
Cc1nn(C)c(COc2ccc(N3CCN(S(=O)(=O)N(C)C)CC3)cc2)c1-c1cccc2c(CCCOc3cccc4ccccc34)c(C(=O)O)n(CCN3CCOCC3)c12	7.42 µM (active) and inactive	6.61 µM (active) and inactive	inactive	–	inactive	–	–	–	–	–	–	–	–
CNC(=O)c1cc(Oc2ccc(NC(=O)Nc3ccc(Cl)c(C(F)(F)F)c3)cc2)ccn1	21.1 nM (active)	23.5 nM (active) and 59.6 nM (active) and 13 nM (active)	18.7 µM (active)	8.91 µM (active) and 11.6 µM (active)	11.2 µM (active) and 10.3 µM (active)	–	–	–	–	–	–	–	–
CC(C)C[C@H](NC(=O)CNC(=O)c1cc(Cl)ccc1Cl)B(O)O	93.4 nM (active)	0.0934 µM (active)	0.418 µM (active)	2 µM (active)	0.398 µM (active)	–	–	–	–	–	–	–	–
CC1(C)CCC(c2ccc(Cl)cc2)=C(CN2CCN(c3ccc(C(=O)NS(=O)(=O)c4ccc(N[C@H](CCN5CCOCC5)CSc5ccccc5)c(S(=O)(=O)C(F)(F)F)c4)cc3)CC2)C1	116 nM (active) and 332 nM (active)	32.6 nM (active) and 118 nM (active)	0.264 µM (active)	–	inactive	–	0.0833 µM (active)	–	0.0526 µM (active)	11.1% (inactive)	0.118 µM (active)	–	0.166 µM (active)
CC(C)NCC(O)c1ccc(NS(C)(=O)=O)cc1 (stereo not given)	inactive	inactive	inactive	–	inactive	–	inactive	inactive	–	2.53% (inactive)	inactive	inactive	inactive
COc1cc2ncnc(-n3nc(-c4ccccn4)nc3N)c2cc1OC	796 nM (active) and 1.48 µM (active)	2.63 µM (active)	23.5 µM (active)	–	inactive	20.9 µM (active)	5.26 µM (active)	1.32 µM (active)	2.35 µM (active)	10.9% (inactive)	–	–	–
NS(=O)(=O)c1ccc(Nc2nc(OCC3CCCCC3)c3[nH]cnc3n2)cc1	580 nM (active)	0.651 µM (active)	0.59 µM (active)	22.4 µM (active)	–	–	0.469 µM (active)	0.296 µM (active)	0.469 µM (active)	–	0.0469 µM (active)	0.296 µM (active)	0.372 µM (active)
C#Cc1cccc(Nc2ncnc3cc(OCCOC)c(OCCO)cc23)c1	1480 nM (active)	2.63 µM (active)	–	6.31 µM (active)	–	9.35 µM (active)	–	20.9 µM (active)	–	–	–	–	–
O=C(Nc1nnc(-c2ccco2)o1)c1cc(-c2ccccc2)nc2ccccc12	13200 nM (active)	13.2 µM (active)	–	20 µM (active)	10 µM (active)	5.9 µM (active)	–	4.69 µM (active)	20.9 µM (active)	–	4.69 µM (active)	–	26.4 µM (active)
Cn1cnc2c1c(=O)[nH]c(=O)n2C	inactive	inactive	–	–	inactive	20.9 µM (active)	–	–	23.5 µM (active)	4.02% (inactive) and 2.06% (inactive)	–	–	–
COc1ccc2c(c1)c(CC(=O)OCC(=O)O)c(C)n2C(=O)c1ccc(Cl)cc1	inactive	inactive	–	–	inactive	inactive	–	inactive	inactive	-2.34% (inactive)	inactive	inactive	inactive
